The text below walks through data of ChEMBL document CHEMBL4513135, “CO-ADD screening of IQOG CSIS (Spain) compounds”.

The structures appear in SMILES notation. Results with a measured potency or affinity are listed apart.

Test [1] relates to Staphylococcus aureus. The conditions noted are these: Concentration 32 ug.mL-1; ASSAY_TEST Inhibition of Bacterial Growth; detection method Absorption (OD600); MEDIA CAMHB; plate type 384well; NBS; CORNING #3640; time 18 hr.
For test [2], the system named is Escherichia coli. The conditions noted are these: Concentration 32 ug.mL-1; ASSAY_TEST Inhibition of Bacterial Growth; detection method Absorption (OD600); MEDIA CAMHB; plate type 384well; NBS; CORNING #3640; time 18 hr.

As to `CCOC(=O)c1c(C)nc(NC2CCN(Cc3ccccc3)CC2)c(C#N)c1-c1ccccc1`, the Inhibition (usually the change of the read-out against control, counted positive when it falls) in test [1] is listed as 43.62%; in test [2] it was -5.95%.

Take `CC1=N/C(=C(\C)c2ccccc2)C(=O)O1`: the Inhibition in test [1] was -1.19%; in test [2], 0.61%.

`COc1cc(C2CC2(N)C(=O)O)ccc1O` (stereo not given): the Inhibition was 4.38% in test [1] and -1.72% in test [2].

Consider `C#CCN(C)Cc1cc2cc(OCCCC3CCN(C(=O)OC(C)(C)C)CC3)ccc2n1C`, for which the Inhibition in test [1] turned out to be 10.44%; in test [2], 14.28%.

Turning to `c1ccc(Cn2ccc3ccccc32)cc1`, the Inhibition was 7.36% in test [1] and 11.73% in test [2].

Take `N#CC1(Br)C(=NBr)Oc2ccc3ccccc3c2C1c1ccccc1` (stereo not given): the Inhibition in test [1] worked out at 7.34%; in test [2] it was 1.03%.

With `CC(C)C(=O)N/N=C/c1c[nH]c2ccccc12`, the Inhibition in test [1] was 10.48%; in test [2] it was 9.69%.

For the compound `C#CCNC.O=C(O)C(=O)O`, the Inhibition in test [1] is listed as 24.36%; in test [2], 23.06%.

On to `O=C(Cc1c[nH]c2ccccc12)N/N=C/c1ccco1`, for which the Inhibition in test [1] is 4.9%; in test [2] it was -3.66%.

On to `Cl.ClCCCCN1CCCCC1`, for which the Inhibition in test [1] is recorded as 1.62%; in test [2] it was -1.96%.

Consider `CNCc1cc2cc(OCc3ccccc3)ccc2n1C.Cl`, for which the Inhibition in test [1] is on record as 43.08%; in test [2], 3.38%.

As to `O=C(Cc1c[nH]c2ccccc12)NNCc1ccccc1`, the Inhibition in test [1] is given as -6.19%; in test [2], -10.21%.

As to `N#Cc1c(N)nc(N2CCCCC2)c(C#N)c1-c1ccccc1`, the Inhibition in test [1] is on record as 14.68%; in test [2], -11.69%.

Regarding `N#CC1=C(N)Oc2ccc3ccccc3c2C1c1ccc(O)cc1` (stereo not given), the Inhibition in test [1] was 42.7%; in test [2] it was -6.77%.

On to `C#CCN(C)c1cc(C)nc(C)n1`, for which the Inhibition in test [1] is recorded as 21.48%; in test [2] it was -8.55%.

On to `O=C1SC(SCc2ccccc2)=NC1=Cc1ccc2c(c1)OCO2`, for which the Inhibition in test [1] is 0.74%; in test [2], 10.84%.

As for `C=CCNc1[nH]c2ccc(O)cc2c1C#N`, the Inhibition is recorded as 32.95% in test [1] and -4.66% in test [2].

As to `Cl.NNN1CCc2ccccc21`, the Inhibition was found to be 25.31% in test [1] and 10.83% in test [2].

For the compound `NC1(C(=O)O)CC1c1ccc2c(c1)OCO2` (stereo not given), the Inhibition in test [1] was -7.05%; in test [2], -7.79%.

Regarding `CCOC(=O)C1=C(C)OC(N)=C(C#N)C1c1ccc(OC)cc1` (stereo not given), the Inhibition in test [1] is 9.52%; in test [2], -2.05%.

Consider `COc1ccc(C2c3c(ccc4ccccc34)OC(=N)C2(Br)C#N)cc1` (stereo not given), for which the Inhibition in test [1] is given as 26.69%; in test [2] it was -14.26%.

With `C#CCN(C)c1nc(OC)c(C#N)c(-c2ccccc2)c1C#N`, the Inhibition in test [1] is listed as 44.46%; in test [2], -5.76%.

Take `COc1ccc2c(c1)cc(CNc1ccccc1)n2C`: the Inhibition was 20.09% in test [1] and -6.35% in test [2].

On to `Cn1ccnc1C1c2ccc3cccnc3c2Oc2nc3c(c(N)c21)CCC3` (stereo not given), for which the Inhibition in test [1] is on record as 14.96%; in test [2] it was -15.51%.

Regarding `CCOC(=O)c1c(C)nc(NCC2CCN(Cc3ccccc3)CC2)c(C#N)c1-c1ccccc1`, the results for the Inhibition in test [1] and in test [2] were 24.62% and -10.38%, respectively.

`Cl.OCCCC1CCNCC1`: the Inhibition is 22.6% in test [1] and 13.14% in test [2].

Consider `Cc1nc(NO)c2c(C)nn(-c3ccccc3)c2n1`, for which the Inhibition in test [1] is 6.32%; in test [2] it was 4.93%.

For the compound `N#CC1=C(Cl)Oc2c(ccc3ccccc23)C1c1ccccc1` (stereo not given), the Inhibition in test [1] is recorded as 14.99%; in test [2] it was -36.62%.

Take `O=C(NNCc1ccco1)c1cc2ccccc2[nH]1`: the Inhibition in test [1] is recorded as -6.59%; in test [2], -6.94%.

In the case of `O=C(N/N=C/Cc1ccccc1)c1cc2ccccc2n1Cc1ccccc1`, the values for the Inhibition in test [1] and in test [2] were 8.78% and 7.44%, respectively.

Consider `Cc1ccc2nc(Cl)c(/C=N/C(C)(C)C)cc2c1`, for which the Inhibition in test [1] is given as 28.46%; in test [2] it was 12.92%.

Turning to `N#Cc1c(N)nc(O)c(C#N)c1-c1ccccc1`, the Inhibition is given as 4.47% in test [1] and -25.59% in test [2].

Turning to `N#Cc1cc2c(N)n[nH]c2nc1N`, the Inhibition worked out at 14.97% in test [1] and 10.46% in test [2].

Take `NNC(=O)c1cc2ccccc2n1Cc1ccccc1`: the Inhibition is recorded as -21.85% in test [1] and -14.39% in test [2].

Take `CN(C)c1nc(Cl)c(C#N)c(-c2ccccc2)c1C#N`: the Inhibition is recorded as -17.89% in test [1] and -6.44% in test [2].

As for `N#CCC(=C(C#N)C#N)c1ccccc1`, the Inhibition worked out at 11.65% in test [1] and 4.41% in test [2].

With `COC(=O)C1CCN(Cc2ccccc2)CC1`, the values for the Inhibition in test [1] and in test [2] were 27.51% and 11.49%, respectively.

`N#CC1=C(Cl)Oc2ccc3ccccc3c2C1c1ccccc1` (stereo not given): the values for the Inhibition in test [1] and in test [2] were 24.96% and 12.43%, respectively.

Take `O=C(N/N=C/c1ccc(Cl)cc1)c1cc2ccccc2[nH]1`: the Inhibition in test [1] is reported as 1.43%; in test [2], 20.07%.

`C/C=C(/C#N)C(=O)OC`: the Inhibition in test [1] was -6.91%; in test [2], -6.93%.
